PABP FP inh = PABP poly(A) RNA binding inhibitors, primary screen, biochemical, fluorescence polarization, uHTS | calls only at 35 µM | 1% of 290,000 active | AID 2014, 2009;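 also: calls also rest on retests at 20 µM and on dose response follow-up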
MLLE-PAM2 inh = inhibitors of PABP1 MLLE–PAM2 peptide binding, primary screen, biochemical, fluorescence polarization, FITC-PAM2, GST-MLLE. Polyadenylate-binding protein 1 (Homo sapiens), P11940. inhibition, % at 20 µM. 0.36% of 360,000 active. AID 588489, 2011; in the data active = inhibition above about 35%, passing the limit was not always enough;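 also: plate controls were DMSO wells with GST-MLLE for no effect and wells lacking GST-MLLE protein for full effect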
PHOSPHO1 block = PubChem AID 1565; recombinant PHOSPHO1, absorbance phosphatase assay; 1.1% of 290,000 active; inhibition, % at 13.3 µM; in the data active = inhibition above about 60%
eIF4H FP inh = human eIF4H binding inhibitors, primary screen, translation initiation inhibitor project, biochemical, uHTS, fluorescence polarization; Eukaryotic translation initiation factor 4H (Homo sapiens), Q15056; eIF4H fluorescence polarization binding assay; inhibition, % at 35 µM; 0.94% of 290,000 active;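 also: calls also rest on retests at 20 µM and on dose response follow-up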
ABCB6 inh 2 = ABCB6 transporter inhibitors, primary screen, K562-ABCB6 cells, flow cytometry, MLPCN library | ATP-binding cassette sub-family B member 6 (Homo sapiens), Q9NP58 | fluorescence ratio to DMSO, % at 10 µM | 0.19% of 360,000 active | K562-ABCB6 porphyrin accumulation, 1 h; active compounds read low | AID 602162, 2011;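 active = fluorescence ratio to DMSO below 75%, the collection mean minus 3 SD; inconclusive = too few cells collected in the well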;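 also: signal is porphyrin accumulated inside mitochondria; 100% equals median channel fluorescence of DMSO control wells; lower ratio means ABCB6 inhibition with less porphyrin fluorescence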
Target sequence (Q9NP58 whole entry, looked up): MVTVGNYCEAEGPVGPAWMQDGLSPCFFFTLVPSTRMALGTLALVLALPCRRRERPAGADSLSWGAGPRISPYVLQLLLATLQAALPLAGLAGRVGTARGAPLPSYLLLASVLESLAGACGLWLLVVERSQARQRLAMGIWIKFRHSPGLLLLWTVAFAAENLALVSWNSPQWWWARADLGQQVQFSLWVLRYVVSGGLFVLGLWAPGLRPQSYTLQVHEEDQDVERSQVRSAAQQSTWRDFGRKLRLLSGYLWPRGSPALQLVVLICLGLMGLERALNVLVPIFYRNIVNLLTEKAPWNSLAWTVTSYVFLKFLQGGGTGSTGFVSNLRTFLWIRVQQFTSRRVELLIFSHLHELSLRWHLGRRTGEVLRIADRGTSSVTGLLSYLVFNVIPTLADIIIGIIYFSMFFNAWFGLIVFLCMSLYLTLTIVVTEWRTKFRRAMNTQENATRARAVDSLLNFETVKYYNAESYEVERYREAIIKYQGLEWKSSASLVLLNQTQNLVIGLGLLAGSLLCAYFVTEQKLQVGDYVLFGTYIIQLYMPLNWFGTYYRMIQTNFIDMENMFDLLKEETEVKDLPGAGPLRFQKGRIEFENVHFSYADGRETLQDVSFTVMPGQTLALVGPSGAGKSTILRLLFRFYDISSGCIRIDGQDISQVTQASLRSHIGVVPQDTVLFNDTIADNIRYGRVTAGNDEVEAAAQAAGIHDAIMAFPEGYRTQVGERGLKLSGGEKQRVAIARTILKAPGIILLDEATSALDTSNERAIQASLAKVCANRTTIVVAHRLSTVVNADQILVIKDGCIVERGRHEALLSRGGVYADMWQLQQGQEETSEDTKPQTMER
AI-2 QS modul = Vibrio harveyi AI-2 quorum sensing modulators, primary screen, JMH597 strain, luminescence/OD600 ratio | Vibrio harveyi JMH597 AI-2 luminescence/OD600 ratio, 9 h; active compounds read low; strain lacks LuxN and CqsS sensors; 0 = neutral-control median | activity change, % at 7.5 µM | 0.4% of 300,000 active; in the data active = activity change below about -75%, passing the limit was not always enough; inconclusive = no clear call, values can overlap the other calls;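 also: luminescence divided by OD600 gain over 9 h not by final OD600 alone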
Starred values were filed as active, the others as inactive; i = inactive; u = inconclusive; x = no result given; + = active, no number. Sampled rows, rich in hits. Any-hit rate of the full collection: about 2.6%. Unless noted, no rule for the calls is given here.

SMILES | PABP FP inh | MLLE-PAM2 inh | PHOSPHO1 block | eIF4H FP inh | ABCB6 inh 2 | AI-2 QS modul
CCCCNC(=O)c1nc(C2CCN(S(=O)(=O)c3ccccc3C(F)(F)F)CC2)oc1-c1ccccc1 | x | -6 | x | x | 104 | x
CC1(C)Cc2c(C#N)c(N)sc(=S)c2CO1 | u | 33 | 80* | u | 96 | 11
O=C(Cn1cnc2c(nnn2-c2ccccc2)c1=O)N1CCOCC1 | + | -5 | 6 | + | 100 | 76
CCN1/C(=C\C(=S)Nc2ccccc2)Sc2ccccc21 | i | -14 | 17 | -7 | 112 | 2
O=C(N/N=C/c1ccc([N+](=O)[O-])o1)c1cc(-c2cccc(Br)c2)nc2ccccc12 | i | -19 | -11 | 56* | 114 | 56
CC1=C(C(=O)N2CCCCCC2)CC(CC(=O)NCc2cccs2)C(=O)N1Cc1ccccc1 (stereo not given) | x | -6 | x | x | 97 | x
CCOc1ccc(NC(=S)NC(=O)c2cccnc2)c([N+](=O)[O-])c1 | i | 44* | -21 | -13 | 103 | 6
N#CC1=C(N)n2c(s/c(=C\c3cccs3)c2=O)=C(C#N)C1c1cccs1 (stereo not given) | i | -23 | -6 | 60 | 862 | 9
COc1ccc2[nH]c3c(=O)n(CCCCC(=O)N4CCC(C(N)=O)CC4)c(=S)[nH]c3c2c1 | i | 51* | 104* | -2 | 99 | 24
CC(C)Nc1ncnc2c1ncn2[C@H]1CN(Cc2cccs2)C[C@@H](CO)O1 | x | 3 | x | x | 90 | x
COc1ccc(N2CCN(C(=O)CCCCCn3c(=S)[nH]c4cc5c(cc4c3=O)OCO5)CC2)cc1 | i | -17 | 12 | -1 | 107 | 20
Cc1ccc(S(=O)(=O)NCCCNc2ccc([N+](=O)[O-])cc2)cc1 | i | -1 | 24 | -5 | 100 | -60
COc1ccc(NC(=S)N2CCN(S(=O)(=O)c3ccc(F)cc3)CC2)cc1 | i | -113 | 66* | 4 | 107 | -2
CCOc1cc(N2CCOCC2)c(OCC)cc1NS(=O)(=O)c1cc(NC(C)=O)ccc1OC | i | -12 | 19 | 59* | 86 | 21
CC(C)=C(NC(=O)c1ccccc1)C(=O)NCCc1nc2ccccc2[nH]1 | x | 0 | 64* | x | 93 | 12
CCn1c(-c2ccco2)n[nH]c1=S | i | 12 | 41 | -3 | 87 | 13
COc1ccc(S(=O)(=O)N(C)C[C@H]2Oc3ncc(C#CC4(O)CCCC4)cc3C(=O)N([C@@H](C)CO)C[C@@H]2C)cc1 | x | 5 | x | x | 97 | x
COc1cc(CCN(C(=O)c2cccc(S(C)(=O)=O)c2)C(CCc2ccccc2)c2nc3ccccc3[nH]2)cc(OC)c1 (stereo not given) | x | 0 | x | x | 100 | x
COc1ccc(NC(=O)NS(=O)(=O)c2ccc(C)cc2)cn1 | u | 151 | -15 | u | 96 | 1
Oc1ccccc1Oc1c(F)c(F)nc(N2CCCC2)c1F | i | 9 | 3 | 34 | 105 | -94*
Cc1cccc(NC(=O)Nc2c(C)n(C)n(-c3ccccc3)c2=O)c1 | i | -5 | x | 7 | 98 | 17
CSc1nc2oc3c(c2c2nncn12)CC(C)(C)SC3 | i | 45* | 78* | 32 | 95 | 16
COC(=O)CC1=C(C(=O)OC)C(c2ccncc2)C(C#N)=C(N)O1 (stereo not given) | + | 3 | 7 | 109 | 173 | 7
CC(/C=C1\SC(=S)N(CCC(=O)Nc2ccccc2O)C1=O)=C\c1ccccc1 | + | -51 | 48 | 51 | 100 | 17
CC1=C(C(=O)N(C(C)C)C(C)C)CC(CC(=O)NCc2ccco2)C(=O)N1CCC1=CCCCC1 (stereo not given) | x | 10 | x | x | 103 | x
SMILES | PABP FP inh | MLLE-PAM2 inh | PHOSPHO1 block | eIF4H FP inh | ABCB6 inh 2 | AI-2 QS modul
CC(=O)NC(c1ccccc1)c1cc([N+](=O)[O-])c2cccnc2c1O (stereo not given) | i | 7 | 37 | 6 | 92 | -90*
O=C(CSc1ccc(-c2ccncc2)nn1)c1ccccc1 | i | 38* | 3 | -8 | 106 | -1
CCOc1ccc(Cl)cc1-c1cc(C(=O)Nc2cc(OC)c(OC)c(OC)c2)[nH]n1 | x | 5 | x | x | 93 | x
C/C(=N/NC(=O)Cn1nc2ccccc2n1)c1ccc(F)cc1 | i | 3 | -4 | -3 | 74* | 6
Cc1c(-n2c(-c3ccccc3)nc3ccccc3c2=O)c(=O)n(-c2ccccc2)n1C | i | 6 | 60* | 9 | 94 | 14
COc1cccc2c1OC1(C)CC2NC(=O)N1c1cccc(C(=O)N2CCN(c3ccccn3)CC2)c1 (stereo not given) | i | -6 | -22 | 3 | 96 | 5
COc1ccccc1NC1=C(Cl)C(=O)N(c2ccccc2)C1=O | i | 10 | -13 | -2 | 101 | 30
c1ccc(-c2ccc(-c3nccc4ccccc34)[nH]2)cc1 | + | x | 7 | 62* | x | x
Cc1n[nH]c(=S)n1Cc1ccccc1 | i | -20 | 8 | -6 | 98 | 27
O=C(/C=C/c1ccc(Br)cc1)NCc1cccs1 | i | -5 | -15 | -11 | 97 | -31
C#CCSC1=C(C#N)C(c2cccs2)C(C(=O)OCC)=C(C)N1 (stereo not given) | + | 8 | -30 | 63* | 99 | -1
Fc1ccc(NC(=S)N2CCCC(c3ccccc3)=N2)cc1 | + | -90 | 12 | 54* | 97 | 17
O=C1CCNc2c(Cl)cc(Cl)cc21 | i | 27 | 32 | 51* | 99 | -24
CCOC(=O)c1cc(C#N)c(SCC(=O)c2cc(C#N)c(SC)nc2C)nc1C | i | -18 | 73* | -3 | 100 | 16
O=C(CSc1nnc(-c2ccncc2)n1-c1ccccc1)N1CCN(c2ccc(Cl)cc2)CC1 | i | -116 | 93* | 1 | 102 | 5
S=c1[nH]nc(-c2ccco2)n1/N=C/c1ccc(Cl)cc1 | i | -26 | -7 | 2 | 98 | 33
CCNC(=O)C1(C)CCCN1C(=O)c1cc(OC)c(OC)c(OC)c1 (stereo not given) | x | -4 | x | x | 104 | x
COC(=O)[C@H](CCSC)NC(=O)Nc1ccc(C(C)C)cc1 | i | 7 | 3 | 8 | 108 | 19
O=C1c2cccc3c([N+](=O)[O-])ccc(c23)C(=O)N1c1nccs1 | i | 7 | 97* | 33 | 187 | 3
CC(O)Cn1ccccc1=N (stereo not given) | + | 1 | -3 | 83* | 109 | 7
CCOc1ccc(-n2cc(-c3ccccc3)c3c(=S)nc[nH]c32)cc1 | i | 39* | -13 | 6 | 102 | -3
O=C(Nn1c(O)c(C=C2N=c3ccccc3=N2)sc1=S)c1ccccc1Cl | i | -23 | 79* | -1 | 98 | 37
COc1ccc(CC(=O)Nc2ccc(S(=O)(=O)NC(C)C)cc2)cc1 | i | 6 | 31 | 2 | 101 | -53
O=C(COc1ncnc2ccccc12)Nc1ccccc1[N+](=O)[O-] | i | -4 | -6 | 1 | 96 | 27

Screens from PubChem.
